Screening results deposited in PubChem BioAssay by National Center for Advancing Translational Sciences (NCATS).
An excerpt weighted towards active compounds, which were near 14% of everything screened.
Cycloheximide cs: counter-screen for Shiga toxin inhibitors: cycloheximide protein synthesis inhibition; cell reporter, cycloheximide protein synthesis inhibition counterscreen; max response, %; 300,000 tested, 12% active; AID 2314; in the data active means max response mostly above about 13%, no sharp cut-off; inactive means mostly below about 14%; further: read at 38.3 µM for the half of the compounds with a filed dose
Giardia FBPA inh: inhibitors of Giardia lamblia fructose-1,6-bisphosphate aldolase; purified Giardia FBPA; Potency, µM (titrated, usually from 59.6 µM), most hits filed as inhibitors; 290,000 tested, 0.71% active; AID 2451; further: nearly all actives have a fitted effect of over 55% in size
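Giardia FBPA (40 nM reagent) was preincubated 10 min at RT with compound (up to 57.5 uM final), then substrate plus GAPDH/TPI/NAD/arsenate coupling system with diaphorase/resazurin was added; resorufin fluorescence (525/598 nm) was read after 20 min.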
NS1 function inh: blocks influenza NS1 protein function; Potency, µM (top dose mostly 46.1 µM); AID 2326; 270,000 tested, 0.4% active; calls by dose curve; further: actives are rising curves; nearly all actives have a fitted effect of over 50% in size
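In this qHTS, NS1 from influenza A is expressed in budding yeast, where it slows growth. Cells are switched from glucose to 2% galactose medium (pH 6.0, -URA), treated with compound, and growth recovery is read at OD600.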
LmPK inh: blocks Leishmania mexicana pyruvate kinase activity; Q27686; purified LmPK, Kinase-Glo ATP luminescence, 1 h; Potency, µM (highest dose often 57.5 µM), usual class: inhibitors; 290,000 tested, 0.37% active; AID 1721
Target sequence (Q27686 whole entry, looked up): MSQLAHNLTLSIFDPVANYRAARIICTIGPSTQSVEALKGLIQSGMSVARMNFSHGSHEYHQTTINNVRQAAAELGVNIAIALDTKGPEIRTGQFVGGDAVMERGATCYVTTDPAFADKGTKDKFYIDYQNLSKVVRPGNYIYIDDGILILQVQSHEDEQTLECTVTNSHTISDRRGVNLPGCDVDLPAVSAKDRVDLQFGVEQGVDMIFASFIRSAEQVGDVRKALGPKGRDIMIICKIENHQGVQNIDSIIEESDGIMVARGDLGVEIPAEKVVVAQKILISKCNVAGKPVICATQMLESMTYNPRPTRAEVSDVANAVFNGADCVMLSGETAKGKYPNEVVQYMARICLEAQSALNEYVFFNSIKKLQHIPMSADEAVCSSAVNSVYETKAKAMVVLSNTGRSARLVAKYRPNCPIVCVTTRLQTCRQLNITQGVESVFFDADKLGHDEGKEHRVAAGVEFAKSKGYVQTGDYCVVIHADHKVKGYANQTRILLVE
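0.1 nM LmPK, 0.5 mM PEP, 0.1 mM ADP; 50 mM imidazole pH 7.2, 7 mM MgCl2, 50 mM KCl; 1 h RT. Kinase-Glo luminescence readout, normalized to no-enzyme (full inhibition) and uninhibited wells.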
Shiga toxin inh: inhibitors of Shiga toxin in Vero cells | Vero cells, Shiga toxin protein synthesis inhibition reporter | inhibition, % at 38.7 µM | 290,000 tested, 9.2% active; in the data active means inhibition mostly above about 28%, no sharp cut-off; inactive means mostly below about 43%
Hits are given with their value; [ ] = remark or other dose. Unless noted, the call rests on the fitted dose curve; in most records, active means well fitted curve in the direction sought with a large enough effect; inconclusive means small, poorly fitted or top-dose-only effect, or another doubt; inactive means no such curve, though single readings can be large; an effect the other way counts as inactive or inconclusive.

For COc1ccccc1Nc1nnc(SCC(=O)N2CCCC2)s1 the results were Cycloheximide cs 33, Giardia FBPA inh inactive, NS1 function inh inactive, LmPK inh inconclusive and Shiga toxin inh inactive.
For O=C(C1=C(O)C(=O)N(CCc2ccccc2)C1c1ccncc1)c1cc2ccccc2o1 (centres undefined) the results were Cycloheximide cs inactive, Giardia FBPA inh inactive, NS1 function inh inactive, LmPK inh inactive and Shiga toxin inh inactive.
`O=C(NC1CCCC1)c1ccc(CN2CCOCC2)cc1` gave Cycloheximide cs inactive, Giardia FBPA inh inactive, NS1 function inh inactive, LmPK inh inactive and Shiga toxin inh inactive.
Screening COc1ccc(C(=O)Nc2cc(-c3ccc(C)cc3)no2)cc1 returned Cycloheximide cs inactive, Giardia FBPA inh inactive, NS1 function inh inactive, LmPK inh inactive and Shiga toxin inh inactive.
Cc1ccc(CNC(=O)Cn2ccc3cc(S(=O)(=O)N4CCCCCC4)ccc32)cc1 was read as Cycloheximide cs inactive, Giardia FBPA inh inactive, NS1 function inh inactive, LmPK inh inactive and Shiga toxin inh inactive.
Screening NC(=O)c1nsc(C(=O)N(c2ccc(Cl)cc2)C(C(=O)NCC2CCCO2)c2cccs2)c1N (centres undefined) returned Cycloheximide cs inactive, Giardia FBPA inh inactive, NS1 function inh inactive, LmPK inh inactive and Shiga toxin inh inactive.
`COc1ccc(OCCC(=O)N2CCCCC2)cc1` gave Cycloheximide cs 26.9, Giardia FBPA inh inactive, NS1 function inh inactive, LmPK inh inactive and Shiga toxin inh 35.5.
CC(Oc1ccccc1)C(=O)Nc1nnc(S(=O)(=O)Nc2ccccc2)s1 (centres undefined) was read as Cycloheximide cs inactive, Giardia FBPA inh inactive, NS1 function inh inactive, LmPK inh inactive and Shiga toxin inh inactive.
For COc1cc(-c2cc(=O)c3ccccc3o2)ccc1O the results were Cycloheximide cs 37.2, Giardia FBPA inh inactive, NS1 function inh inactive, LmPK inh inactive and Shiga toxin inh 61.3.
For CCn1c(C)nc2cc(C(=O)NNC(=S)Nc3ccccc3Cl)ccc21 the results were Cycloheximide cs 40, Giardia FBPA inh inactive, NS1 function inh inactive, LmPK inh inactive and Shiga toxin inh 51.
Screening c1cncc(CSc2ccc(-c3cccnc3)nn2)c1 returned Cycloheximide cs inactive, Giardia FBPA inh inactive, LmPK inh inactive and Shiga toxin inh 67.
`CCCC(C)NC(=O)C1c2ccccc2Oc2ccccc21` (centres undefined) gave Cycloheximide cs inactive, Giardia FBPA inh inactive, NS1 function inh inactive, LmPK inh inactive and Shiga toxin inh inactive.
Screening Cc1ccc(C)c(N(CC(=O)NC2CCCCC2)C(=O)CNC(=O)c2ccco2)c1 returned Cycloheximide cs inactive, Giardia FBPA inh inactive, NS1 function inh inactive, LmPK inh inactive and Shiga toxin inh inactive.
CCCCOC(=O)N/N=C/C=C/c1ccccc1 was read as Cycloheximide cs 21, Giardia FBPA inh inactive, NS1 function inh inactive, LmPK inh inactive and Shiga toxin inh 13.
Screening CCN(CC)c1ccc(NC(=O)/C=C\c2ccccc2Cl)cc1 returned Cycloheximide cs 27.3, Giardia FBPA inh inactive, NS1 function inh inactive, LmPK inh inactive and Shiga toxin inh 64.3.
Screening COc1ccc(C(=O)Nc2ccncc2)cc1[N+](=O)[O-] returned Cycloheximide cs inactive, Giardia FBPA inh inactive, NS1 function inh inactive, LmPK inh inactive and Shiga toxin inh inactive.
`C/C(=N\NC(=O)c1cccnc1)c1ccc(Br)cc1` gave Cycloheximide cs 16, Giardia FBPA inh inactive, NS1 function inh inactive, LmPK inh inactive and Shiga toxin inh inactive.
Screening O=C(O)CCC/C=C\C[C@H]1C(=O)C[C@@H](O)[C@@H]1/C=C/[C@@H](O)CCc1ccccc1 returned Giardia FBPA inh inactive.
For COCC(C)NC(=O)Cc1ccc(Cl)cc1 (centres undefined) the results were Cycloheximide cs inactive, Giardia FBPA inh inactive, NS1 function inh inactive, LmPK inh inactive and Shiga toxin inh inactive.
Screening COc1ccc(NC(=O)CSc2nc(SC)ns2)cc1 returned Cycloheximide cs 18.9, NS1 function inh inactive, LmPK inh inactive and Shiga toxin inh 89.0.
Screening C=CCN1CCN(C(=O)c2ccc(-c3ccccc3)cc2)CC1 returned Cycloheximide cs inactive, Giardia FBPA inh inactive, NS1 function inh inactive, LmPK inh inactive and Shiga toxin inh inactive.
O=C(c1ccc(N2CCN(C(=O)c3ccc(F)cc3F)CC2)cc1)c1cccc(F)c1 was read as Cycloheximide cs inactive, NS1 function inh inactive, LmPK inh inactive and Shiga toxin inh inactive.
c1ccc(-c2nnc(-c3ccccn3)s2)nc1 was read as Cycloheximide cs 59, Giardia FBPA inh inactive, NS1 function inh inactive, LmPK inh 13µM and Shiga toxin inh 54.
For COc1ccccc1OCC(=O)Nc1ccc2c(c1)OCCO2 the results were Cycloheximide cs 30.2, Giardia FBPA inh inactive, NS1 function inh inactive, LmPK inh inactive and Shiga toxin inh 77.5.
Screening O=C(CCN1N=C(c2ccccc2)CCC1=O)NCCCN1CCOCC1 returned Cycloheximide cs inactive, NS1 function inh inactive, LmPK inh inactive and Shiga toxin inh inactive.
Screening O=C(NC(=S)Nc1ccccc1O)c1ccccc1Cl returned Cycloheximide cs 44, Giardia FBPA inh inactive, NS1 function inh inactive, LmPK inh inactive and Shiga toxin inh 77.
`Cc1ccc(NC(=O)CNC(=O)c2ccco2)nc1` gave Cycloheximide cs inactive, NS1 function inh inactive, LmPK inh inactive and Shiga toxin inh inactive.
For Cc1ccc(-c2noc(C3CCCN(C(=O)c4ccccc4Br)C3)n2)cc1 (centres undefined) the results were Cycloheximide cs 27, Giardia FBPA inh inactive, NS1 function inh inactive, LmPK inh inactive and Shiga toxin inh 53.
`O=C(CSc1ccc(F)cc1)NC1CCCCC1` gave Cycloheximide cs 36, Giardia FBPA inh inactive, NS1 function inh inactive, LmPK inh inactive and Shiga toxin inh 71.
`COc1ccccc1CNC(=O)CCCc1ccccc1` gave Cycloheximide cs 23.3, Giardia FBPA inh inactive, NS1 function inh inactive, LmPK inh inactive and Shiga toxin inh 64.6.
Cc1ccc(OCc2cc(C(=O)N3CCC(C(O)C(C)C)CC3)no2)cc1C (centres undefined) was read as Cycloheximide cs 24.5, Giardia FBPA inh inactive, NS1 function inh inactive, LmPK inh inactive and Shiga toxin inh 51.5.
COc1ccc(-c2nnc(-c3cccs3)o2)cc1OC was read as Cycloheximide cs 51, Giardia FBPA inh inactive, NS1 function inh inactive, LmPK inh inconclusive and Shiga toxin inh 92.
Screening N#Cc1cccc(NCC(=O)Nc2ccc3c(c2)OCCO3)c1 returned Cycloheximide cs 27.3, Giardia FBPA inh inactive, NS1 function inh inactive, LmPK inh inactive and Shiga toxin inh 63.4.
OC[C@H]1OC(O)[C@@H](O)[C@@H](O)[C@H]1O (some centres undefined) was read as Cycloheximide cs inactive, Giardia FBPA inh inactive and Shiga toxin inh inactive.
`O=C(COC(=O)c1ccccn1)c1ccc(Br)cc1` gave Cycloheximide cs inactive, Giardia FBPA inh inactive, NS1 function inh inactive, LmPK inh inactive and Shiga toxin inh inactive.
O=c1/c(=C\c2cc([N+](=O)[O-])cc([N+](=O)[O-])c2O)sc2nc3ccccc3n12 was read as Cycloheximide cs inactive, Giardia FBPA inh 16µM, LmPK inh inactive and Shiga toxin inh inactive.
Screening O=C(/C=C/c1ccco1)Oc1cccc2cccnc12 returned Cycloheximide cs inactive, Giardia FBPA inh inactive, NS1 function inh inactive, LmPK inh inactive and Shiga toxin inh inactive.
Screening CCOc1ccc(N(CC(=O)NCc2ccccc2)S(C)(=O)=O)cc1 returned Cycloheximide cs 26, Giardia FBPA inh inactive, NS1 function inh inactive, LmPK inh inactive and Shiga toxin inh 68.
